Screening results as filed in PubChem BioAssay.
Hits are enriched below; roughly 4.2% of the tested compounds scored in any of these assays.
uPA surface inh – blocks generation of uPA at the cell surface. 330,000 tested, 0.31% active. Potency, µM (highest dose often 38.3 µM), actives largely listed as inhibitors. AID 540303. cell surface uPA generation assay, qHTS; active means well fitted inhibition curve with a large enough effect; inconclusive means small, poorly fitted or top-dose-only effect; inactive means no such curve, though single readings can be large or run the other way; tested in mouse RAW 264.7 cells; further: nearly all actives have a fitted effect of over 55% in size
TCR act – T cell receptor activation; 330,000 tested, under 10 active; Potency, µM (titrated, usually from 9.22 µM), actives largely listed as activators; primary human leukocytes, anti-CD3, IL-2 HTRF, 48 h
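Compounds are tested in HTS on primary human leukocytes co-incubated with a-CD3 beads for 48 hr. IL-2 output is measured by time-resolved FRET.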
Sfp PPTase inh – Sfp phosphopantetheinyl transferase inhibition; Biochemical Sfp PPTase activity, qHTS; Potency, µM, most hits filed as inhibitors; 310,000 tested, 3.5% active; AID 1490;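 further: the enzyme is Sfp with the accession as filed and its product quenches rhodamine fluorescence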
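With Hepes-Na pH 7.6 buffer containing 10 mM MgCl2, Sfp (15 nM) modified BHQ-2-YbbR (12.5 uM) using rhodamine-CoA (5 uM). Two reads 30 minutes apart at 525/598 nm yielded each well's rate.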
ClpP mod – qHTS Assay for Activators of ClpP. ATP-dependent Clp protease proteolytic subunit (Bacillus subtilis (strain 168)), P80244. purified B. subtilis ClpP, FRET peptide cleavage, 20 min. Potency, µM (top dose mostly 57.5 µM). 340,000 tested, 1.9% active. AID 651965, 2013; active means well fitted falling curve with a large enough effect; inconclusive means small, poorly fitted or top-dose-only effect; inactive means no such curve, though single readings can be large or run the other way; further: the source files actives as falling curves though it sought activators and does not explain the sign; nearly all actives have a fitted effect of over 65% in size
Target sequence (P80244 whole entry, looked up): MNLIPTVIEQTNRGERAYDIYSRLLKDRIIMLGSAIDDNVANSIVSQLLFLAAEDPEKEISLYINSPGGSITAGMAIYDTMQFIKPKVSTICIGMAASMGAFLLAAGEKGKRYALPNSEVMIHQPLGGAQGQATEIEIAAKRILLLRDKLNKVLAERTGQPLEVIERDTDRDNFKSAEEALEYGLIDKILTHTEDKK
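FRET quenching reversal measured ClpP activation: 10 microg/mL B. subtilis ClpP at pH 8 with the FRET-FV decapeptide, read at 430 nm after 320 nm excitation. The 20-min minus 0-min signal was scaled between DMSO/no-enzyme wells and ADEP (5.8 microM final).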
Large screens that a line does not name were inactive; ! = repeats disagree. Unless noted, the call rests on the fitted dose curve; in most records, active means well fitted curve in the direction sought with a large enough effect; inconclusive means small, poorly fitted or top-dose-only effect, or another doubt; inactive means no such curve, though single readings can be large; an effect the other way counts as inactive or inconclusive.

O=C(CCl)Nc1nc(-c2ccco2)c(-c2ccco2)s1	Sfp PPTase inh 45µM
CCOC(=O)c1cc2c(C)n(-c3ccc(OCC)cc3)c(C)c2ccc1=O	Sfp PPTase inh 79µM
CCOC(=O)c1[nH]c2ccc(OC)cc2c1NC(=O)C(C)N1CCSCC1 (stereo not drawn)	none (no result: uPA surface inh, TCR act, ClpP mod)
COC(=O)c1ccc(COc2ccc(C3C4=C(CCCC4=O)Nc4onc(C)c43)cc2)cc1 (stereo not drawn)	ClpP mod 28.2µM
CCCCn1c(NCc2cc(Cl)ccc2O)nc2ccccc21	none (no result: uPA surface inh, TCR act, Sfp PPTase inh)
COc1ccc(CC(=O)Oc2ccc(Cl)cc2Br)cc1S(=O)(=O)N1CCOCC1	none (no result: Sfp PPTase inh)
Cc1cccc(C(=O)Nc2nc3c(s2)CCCC3)c1	none (no result: uPA surface inh, TCR act, Sfp PPTase inh)
Cc1cccc(C)c1-n1nnnc1C1c2ccccc2C(=O)N1CCc1ccc(O)cc1 (stereo not drawn)	none (no result: uPA surface inh, TCR act, Sfp PPTase inh)
COc1ccc(NC(=O)CN(C)C(=O)/C=C/c2ccc(S(=O)(=O)N3CCCCCC3)cc2)cc1	none (no result: Sfp PPTase inh)
CC(C)(C)C(=O)COC(=O)c1cc(-c2cccnc2)nc2ccccc12	Sfp PPTase inh inconclusive
COc1cc2[nH]c(=O)n(Cc3ccc(C(=O)N4CCC(N5CCCCC5)CC4)cc3)c(=O)c2cc1OC	none
O=C(Nc1nc(N2C(=O)c3ccccc3C2=O)n(-c2ccccc2)n1)c1ccccc1	Sfp PPTase inh 0.891µM
O=c1c(-c2ccc(Cl)cc2)nc2cnc(N3CCOCC3)nc2n1-c1ccccc1	none (no result: uPA surface inh, TCR act, ClpP mod)
O=C(O)/C=C/C(=O)Nc1cccc2c1-c1ccccc1C2=O	none (no result: Sfp PPTase inh)
O=C(CSc1nnc2c(n1)[nH]c1ccccc12)Nc1ccc(N2CCOCC2)cc1	Sfp PPTase inh 7.9µM (no result: ClpP mod)
CCOc1cc(CN2CCN(c3ccc(C(C)=O)cc3)CC2)ccc1OC	Sfp PPTase inh 79µM (no result: TCR act)
COc1ccc(OC)c(-n2c(CN3CCC(C(N)=O)CC3)nc3ccccc3c2=O)c1	Sfp PPTase inh 35µM (no result: uPA surface inh)
O=C(c1ccccc1)C(c1ccccc1)[n+]1csc2ccccc21 (stereo not drawn)	none (no result: uPA surface inh, TCR act, Sfp PPTase inh)
COc1ccc(/C=C2\SC(=Nc3ccccc3OC)NC2=O)cc1	none
C=C1C(n2cnc3c(=O)[nH]c(N)nc32)C[C@H](O)[C@H]1CO (stereo partly drawn)	none (no result: uPA surface inh, TCR act, ClpP mod)
Cc1cccnc1NC(=O)c1nn(C)c2c1CS(=O)(=O)c1ccccc1-2	none
COc1ccc(OC)c(CN2C(=O)CSCC2(C)C(=O)Nc2c(C)cccc2C)c1 (stereo not drawn)	none (no result: uPA surface inh, TCR act, Sfp PPTase inh)
CCN(CC)c1ccc(/C=N/NC(=S)NCc2ccco2)cc1	ClpP mod 16µM
CCc1nc2c(OCc3ccc(F)cc3)cccn2c1N(C)C(=O)c1ccc(C)cc1	none (no result: uPA surface inh, TCR act, Sfp PPTase inh)
Cc1oc2c(c1C(=O)N1CCC(C)CC1)C(=O)c1ccccc1C2=O	uPA surface inh 10µM
c1ccc2sc(SSc3nc4ccccc4s3)nc2c1	Sfp PPTase inh 56µM (no result: uPA surface inh, TCR act, ClpP mod)
Cc1ccc(CN(C)C(=O)C2CCCN2C(=O)c2cccs2)o1 (stereo not drawn)	Sfp PPTase inh 35µM (no result: uPA surface inh)
O=C(Nc1cc(S(=O)(=O)N2CCOCC2)ccc1N1CCCC1)c1ccc2c(c1)S(=O)(=O)c1ccccc1C2=O	Sfp PPTase inh 10µM (no result: ClpP mod)
CC1(C)CC(=O)C2=C(C1)N(Cc1ccco1)C(=O)C2(NC(=O)c1cccnc1)C(F)(F)F (stereo not drawn)	Sfp PPTase inh 22µM
O=C(COC(=O)c1ccc(F)cc1F)NC(=O)Nc1ccc2c(c1)OCCO2	uPA surface inh inconclusive (no result: Sfp PPTase inh)
CCNC(=S)/C(=C(/[O-])c1ccc([N+](=O)[O-])cc1)[n+]1ccccc1	none
COc1ccccc1NC(=O)CSc1sc2c(O)cc(=O)[nH]c2c1C#N	Sfp PPTase inh 40µM (no result: ClpP mod)
CCOc1ccc(N=C(NN)c2ccc3ccccc3n2)cc1	Sfp PPTase inh 14µM (no result: ClpP mod)
CN1CCN(c2ccc(Cl)cc2NC(=O)c2ccc(S(=O)(=O)N(C)C)cc2)CC1	none
Cc1ccc2nc(N(CCCN(C)C)C(=O)c3ccc(S(=O)(=O)N4CCc5ccccc5C4)cc3)sc2c1	Sfp PPTase inh 50µM (no result: TCR act)
COc1ccc(NC(=O)CSc2nnnn2-c2ccccc2OC)c(OC)c1	none
CCC(=O)OCCNc1cc(Sc2nc3ccccc3[nH]2)c2nonc2c1[N+](=O)[O-]	Sfp PPTase inh 17.8µM
CN(NC(=O)/C=C/C(=O)O)c1ncc(C(F)(F)F)cc1Cl	Sfp PPTase inh 56µM (no result: ClpP mod)
CCn1cc2nc(SCc3ccccc3Cl)n(Cc3ccc(OC)cc3)c(=O)c2n1	none (no result: uPA surface inh, TCR act, Sfp PPTase inh)
CN(C)c1ccc(/C=N/NC(=S)NCc2ccccc2)cc1	ClpP mod 18µM
Cc1ccc(CCNC(=O)C23CN(Cc4ccccc4)CC2C(c2ccc([N+](=O)[O-])cc2)=NO3)cc1 (stereo not drawn)	Sfp PPTase inh 10µM
Cc1ccc2c(=O)cc(C(=O)Nc3ccc(S(=O)(=O)N4CCCCCC4)cc3)oc2c1C	none (no result: uPA surface inh, TCR act, Sfp PPTase inh)
NC(C(=O)O)C(CC(=O)O)c1ccc(Cl)cc1 (stereo not drawn)	Sfp PPTase inh 50.1µM (no result: uPA surface inh, TCR act, ClpP mod)
O=C(/C=C/c1ccccc1)OCc1ccccc1	none (no result: uPA surface inh, TCR act, ClpP mod)
O=C(Nc1nc(-c2cccs2)c(-c2ccccc2)s1)c1ccco1	Sfp PPTase inh inconclusive, ClpP mod inconclusive
CC(C)(C)NC(=O)C12CC3CC(CC(Cl)(C3)C1)C2	none
CCCCCCCCCCCCCCCCCCCCCCCCCCCCCC	none (no result: uPA surface inh, TCR act, ClpP mod)
c1cc2c(cc1C1CCCCC1)c1c3n2CCN=C3CCC1	Sfp PPTase inh 79µM
Cc1ccc(C(=O)N(CCCN(C)C)c2nc3ccc(Cl)cc3s2)cc1C	Sfp PPTase inh 56.2µM (no result: ClpP mod)
Cc1ccc(C(=O)CSc2n[nH]c(C)n2)cc1	Sfp PPTase inh 89µM
CCC(C)(C)n1nnnc1C(c1cc2cc(C)ccc2[nH]c1=O)N1CCCc2ccccc21 (stereo not drawn)	Sfp PPTase inh 20µM
C=CCOC(=O)c1[nH]c2c(c1C)C(=O)CC(c1ccco1)C2 (stereo not drawn)	uPA surface inh inconclusive, Sfp PPTase inh inconclusive
CCCC(=O)N1CCCC(C(=O)c2cccc(OC(C)C)c2)C1 (stereo not drawn)	none (no result: Sfp PPTase inh, ClpP mod)
Cc1nn(C(C)C(=O)NCc2cccc(F)c2)c(=O)c2c1sc1ccccc12 (stereo not drawn)	none (no result: uPA surface inh, TCR act, Sfp PPTase inh)
COc1ccc(S(=O)(=O)N2CCOCC2)cc1NC(=O)COc1ccc2c(C)cc(=O)oc2c1	none (no result: Sfp PPTase inh)
CCCC(c1nnnn1Cc1cccs1)N1CCN(C)CC1 (stereo not drawn)	none (no result: ClpP mod)
CN(CC(=O)NCC(=O)Nc1ccc(F)c(F)c1F)C1CCS(=O)(=O)C1 (stereo not drawn)	none (no result: Sfp PPTase inh)
CCCCN(Cc1ccco1)C(=O)C1CCCN(c2ncnc3c2nc2n3CCCCC2)C1 (stereo not drawn)	none
C(=C\c1ccccc1)/CSc1nnc(-c2ccccn2)n1Cc1ccco1	Sfp PPTase inh 32µM
CNCCCOc1ccc(C(C)(C)c2ccccc2)cc1	Sfp PPTase inh 56.2µM (no result: uPA surface inh, TCR act, ClpP mod)
CCOC(=O)c1ccc(NC(=O)c2cc3ccccc3o2)cc1	Sfp PPTase inh 79µM, ClpP mod inconclusive
